Measurements published in the supplement of paper PMC8728848.
About 410 targets per protein were measured; listed, in parts, are those with the strongest signals and a random draw of the rest.

Experiments:
Assay in all cases: glycan array binding signal (z-score within array); higher = stronger binding
Conditions in all cases: glycan notation: IUPAC condensed, linker removed
Fuc(a1-2)Gal(b1-3)GlcNAc = target: Fuc(a1-2)Gal(b1-3)GlcNAc
Summary of the method: (§1)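 Columns mapping to the same glycan were averaged after glycan names were converted to IUPAC-condensed notation. The data come from 3228 arrays in the Consortium for Functional Glycomics database, limited to those with an available protein sequence. Binding is reported as a within-array Z-score averaged across arrays of one protein sequence and across linkers.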

[1] = target: Fuc(a1-2)Gal(b1-3)[Fuc(a1-4)]GlcNAc
Summary of the method: as §1

Fuc(a1-2)Gal(b1-4)GlcNAc = target: Fuc(a1-2)Gal(b1-4)GlcNAc
Summary of the method: as §1

[2] = target: Fuc(a1-2)[Gal(a1-4)]Gal(b1-4)GlcNAc
Summary of the method: as §1

[3] = target: Fuc(a1-2)[GalNAc(a1-4)]Gal(b1-4)GlcNAc
Summary of the method: as §1

Gal(a1-3)Gal(b1-4)GlcNAc = target: Gal(a1-3)Gal(b1-4)GlcNAc
Summary of the method: as §1

Gal(a1-4)GlcNAc = target: Gal(a1-4)GlcNAc
Summary of the method: as §1

Gal4S(b1-4)GlcNAc = target: Gal4S(b1-4)GlcNAc
Summary of the method: as §1

GalNAc(a1-3)Gal = target: GalNAc(a1-3)Gal
Summary of the method: as §1

Glc(a1-4)Glc = target: Glc(a1-4)Glc
Summary of the method: as §1

[4] = target: GlcNAc(a1-6)Gal(b1-4)GlcNAc
Summary of the method: as §1

Kdn(a2-3)Gal(b1-4)GlcNAc = target: Kdn(a2-3)Gal(b1-4)GlcNAc
Summary of the method: as §1

Man(a1-2)Man(a1-3)Man = target: Man(a1-2)Man(a1-3)Man
Summary of the method: as §1

Man(a1-3)[Man(a1-6)]Man = target: Man(a1-3)[Man(a1-6)]Man
Summary of the method: as §1

[5] = target: Man(a1-3)[Man(a1-6)]Man(b1-4)GlcNAc(b1-4)GlcNAc
Summary of the method: as §1

[6] = target: Neu5Ac(a2-3)Gal(b1-4)GlcNAc(b1-3)Gal(b1-4)GlcNAc
Summary of the method: as §1

[7] = target: Neu5Ac(a2-8)Neu5Ac(a2-3)[GalNAc(b1-4)]Gal(b1-4)Glc
Summary of the method: as §1

[8] = target: Neu5Ac(a2-8)Neu5Ac(a2-8)Neu5Ac
Summary of the method: as §1

[9] = target: Neu5Ac9Ac(a2-6)Gal(b1-4)GlcNAc
Summary of the method: as §1

[10] = target: Neu5Ac(a2-6)Gal(b1-4)GlcNAc(b1-3)Gal(b1-3)GlcNAc
Summary of the method: as §1

[11] = target: Neu5Ac(a2-6)Gal(b1-4)GlcNAc(b1-3)Gal(b1-4)GlcNAc
Summary of the method: as §1

[12] = target: Neu5Ac(a2-6)Gal(b1-4)GlcNAc(b1-3)Gal(b1-4)[Fuc(a1-3)]GlcNAc(b1-3)Gal(b1-4)[Fuc(a1-3)]GlcNAc
Summary of the method: as §1

Binder	glycan array binding signal (z-score) (Fuc(a1-2)Gal(b1-3)GlcNAc)	glycan array binding signal (z-score) [1]	glycan array binding signal (z-score) (Fuc(a1-2)Gal(b1-4)GlcNAc)	glycan array binding signal (z-score) [2]	glycan array binding signal (z-score) [3]	glycan array binding signal (z-score) (Gal(a1-3)Gal(b1-4)GlcNAc)	glycan array binding signal (z-score) (Gal(a1-4)GlcNAc)	glycan array binding signal (z-score) (Gal4S(b1-4)GlcNAc)	glycan array binding signal (z-score) (GalNAc(a1-3)Gal)	glycan array binding signal (z-score) (Glc(a1-4)Glc)	glycan array binding signal (z-score) [4]	glycan array binding signal (z-score) (Kdn(a2-3)Gal(b1-4)GlcNAc)	glycan array binding signal (z-score) (Man(a1-2)Man(a1-3)Man)	glycan array binding signal (z-score) (Man(a1-3)[Man(a1-6)]Man)	glycan array binding signal (z-score) [5]	glycan array binding signal (z-score) [6]	glycan array binding signal (z-score) [7]	glycan array binding signal (z-score) [8]	glycan array binding signal (z-score) [9]	glycan array binding signal (z-score) [10]	glycan array binding signal (z-score) [11]	glycan array binding signal (z-score) [12]
CV-IIL (Chromobacterium violaceum) (protein) AQQGVFTLPARINFGVTVLVNSAATQHVEIFVDNEPRAAFSGVGTGDNNLGTKVINSGSGNVRVQITANGRQSDLVSSQLVLANKLNLAVVGSEDGTDMDYNDSIVILNWPLG	2.67	2.2	2.98	1.68	1.2	-0.501	-0.501	-0.501	-0.502	-0.49	-0.501	-0.502	1.55	2.82	2.82	-0.498	-0.501	-0.501	-0.502	–	–	–
StdA (Salmonella typhimurium), Q8Z3Z0 (protein) MAAAGMMYGASVFAADTTPTAGPFGSGKILFTGTITNSPCDIAPGDDAITVPFGQISYRKLNTANATTDSKPFTIHLQNCAFDPNETTIAGSAGKMSKVTVSFSGTADTSGKAYVSTGSAQHVGVQLLKGDNTSLITPNTPMPDGDAQQLQAGNNELNFFARLIALTDAATPGDVNASVTYTLKYL	–	–	–	–	–	–	–	–	–	–	–	–	–	–	–	–	–	–	–	-0.819	-0.14	0.009
